# Legend:
# Assay in all cases: DAPPL (digital affinity profiling via proximity ligation, sequencing); 10 mM Tris-HCl pH 7.5, 50 mM NaCl, 1 mM DTT, 4% glycerol, room temperature, 30 min; GST-TFs on glutathione beads, 16-mer random dsDNA library, 0.1% formaldehyde crosslink after washing; high values mean tight binding
# FLI1 = molecular target: T1, FLI1 (Homo sapiens, UniProt Q01543 1-452); details: protein: recombinant; tags: N-terminal GST; dsDNA, one strand shown
# T1 sequence: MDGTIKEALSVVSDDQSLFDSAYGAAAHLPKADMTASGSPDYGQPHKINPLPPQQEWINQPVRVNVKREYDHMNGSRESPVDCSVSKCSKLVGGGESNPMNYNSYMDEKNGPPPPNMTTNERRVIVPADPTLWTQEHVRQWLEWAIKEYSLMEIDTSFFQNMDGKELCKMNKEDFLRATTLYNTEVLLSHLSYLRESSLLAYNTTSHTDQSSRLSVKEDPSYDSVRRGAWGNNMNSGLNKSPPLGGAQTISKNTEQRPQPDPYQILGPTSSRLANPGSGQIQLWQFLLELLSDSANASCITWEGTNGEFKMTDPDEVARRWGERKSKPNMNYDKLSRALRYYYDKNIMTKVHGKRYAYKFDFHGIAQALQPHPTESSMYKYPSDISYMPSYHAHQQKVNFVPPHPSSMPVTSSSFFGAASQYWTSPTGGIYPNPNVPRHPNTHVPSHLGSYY
# Procedure, shortened: (§1)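 In yeast, human transcription factors were expressed with a GST fusion, then pulled down on glutathione beads and given DNA barcodes. Pooled with a tag-only sample, they were exposed to 200 nmole of a 16-mer random double-stranded DNA library (Tris/NaCl/DTT/glycerol buffer, room temperature, 30 min), washed, crosslinked with 0.1% formaldehyde, proximity-ligated using BsaI/T4 ligase for 1 h at 37 °C, PCR-amplified and read on an Illumina NextSeq500. Each hexamer's frequency of reads for a factor, divided by the matching frequency for the tag-only sample, gives the binding signal.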
# ELK1 = molecular target: T2, ELK1 (Homo sapiens, UniProt P19419 1-428); details: protein: recombinant; tags: N-terminal GST; dsDNA, one strand shown
# T2 sequence: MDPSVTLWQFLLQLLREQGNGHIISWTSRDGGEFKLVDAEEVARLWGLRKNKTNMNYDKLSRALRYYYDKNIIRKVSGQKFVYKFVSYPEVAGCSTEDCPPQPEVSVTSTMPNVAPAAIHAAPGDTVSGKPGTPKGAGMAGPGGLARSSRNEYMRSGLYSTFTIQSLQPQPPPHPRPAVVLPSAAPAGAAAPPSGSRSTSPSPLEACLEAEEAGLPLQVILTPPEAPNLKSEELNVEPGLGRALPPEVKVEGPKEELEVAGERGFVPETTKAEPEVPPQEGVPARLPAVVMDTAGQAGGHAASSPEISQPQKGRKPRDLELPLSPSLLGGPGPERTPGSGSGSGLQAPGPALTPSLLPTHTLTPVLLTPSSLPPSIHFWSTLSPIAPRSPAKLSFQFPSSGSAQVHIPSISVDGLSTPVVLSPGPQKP
# Procedure, shortened: as §1
# GABPA = molecular target: T3, GABPA (Homo sapiens, UniProt Q06546 1-454); details: protein: recombinant; tags: N-terminal GST; dsDNA, one strand shown
# T3 sequence: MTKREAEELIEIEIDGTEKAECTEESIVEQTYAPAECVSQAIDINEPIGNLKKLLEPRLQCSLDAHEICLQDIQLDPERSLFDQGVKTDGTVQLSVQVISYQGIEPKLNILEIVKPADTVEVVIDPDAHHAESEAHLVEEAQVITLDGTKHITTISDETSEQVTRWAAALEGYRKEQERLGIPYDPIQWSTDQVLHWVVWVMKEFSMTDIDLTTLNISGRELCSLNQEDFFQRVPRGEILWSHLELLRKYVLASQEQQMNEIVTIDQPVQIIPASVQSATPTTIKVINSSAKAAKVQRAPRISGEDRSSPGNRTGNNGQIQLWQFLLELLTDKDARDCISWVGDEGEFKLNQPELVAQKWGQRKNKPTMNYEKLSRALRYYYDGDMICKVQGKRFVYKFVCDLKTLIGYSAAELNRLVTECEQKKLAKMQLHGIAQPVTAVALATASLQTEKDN
# Procedure, shortened: as §1
# ERG = molecular target: T4, ERG (Homo sapiens, UniProt P11308 1-479); details: protein: recombinant; tags: N-terminal GST; dsDNA, one strand shown
# T4 sequence: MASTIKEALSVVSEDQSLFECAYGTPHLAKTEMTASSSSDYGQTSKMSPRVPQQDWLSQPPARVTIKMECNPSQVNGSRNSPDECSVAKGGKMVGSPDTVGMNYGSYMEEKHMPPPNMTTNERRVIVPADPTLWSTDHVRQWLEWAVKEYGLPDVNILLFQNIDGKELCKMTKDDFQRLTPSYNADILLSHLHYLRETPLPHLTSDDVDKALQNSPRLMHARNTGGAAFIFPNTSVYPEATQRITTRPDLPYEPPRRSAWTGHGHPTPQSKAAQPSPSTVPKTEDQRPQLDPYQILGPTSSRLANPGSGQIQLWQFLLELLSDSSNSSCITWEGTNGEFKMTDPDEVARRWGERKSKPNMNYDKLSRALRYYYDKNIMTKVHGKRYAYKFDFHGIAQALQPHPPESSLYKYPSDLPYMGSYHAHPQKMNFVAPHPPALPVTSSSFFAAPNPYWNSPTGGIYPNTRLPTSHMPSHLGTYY
# Procedure, shortened: as §1
# ELF1 = ELF1 (Homo sapiens, UniProt P32519 1-619); details: protein: recombinant; tags: N-terminal GST; dsDNA, one strand shown
# ELF1, sequence (P32519 whole entry): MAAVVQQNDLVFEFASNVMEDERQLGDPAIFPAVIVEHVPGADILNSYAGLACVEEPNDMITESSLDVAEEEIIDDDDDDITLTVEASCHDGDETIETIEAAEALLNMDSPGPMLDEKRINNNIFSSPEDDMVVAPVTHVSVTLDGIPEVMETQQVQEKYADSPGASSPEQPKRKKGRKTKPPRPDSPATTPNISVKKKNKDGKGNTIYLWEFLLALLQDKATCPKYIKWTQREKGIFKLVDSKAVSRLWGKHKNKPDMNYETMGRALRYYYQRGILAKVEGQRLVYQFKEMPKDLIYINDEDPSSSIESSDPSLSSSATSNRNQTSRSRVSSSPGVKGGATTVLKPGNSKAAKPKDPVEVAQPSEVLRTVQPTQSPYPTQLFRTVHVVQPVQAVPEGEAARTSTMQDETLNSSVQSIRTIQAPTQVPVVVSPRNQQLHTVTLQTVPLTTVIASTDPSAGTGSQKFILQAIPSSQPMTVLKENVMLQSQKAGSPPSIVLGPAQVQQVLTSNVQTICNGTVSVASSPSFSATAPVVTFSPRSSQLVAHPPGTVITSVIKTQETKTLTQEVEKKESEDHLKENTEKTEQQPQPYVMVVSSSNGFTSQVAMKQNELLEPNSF
# Procedure, shortened: as §1
# EHF = molecular target: T5, EHF (Homo sapiens, UniProt Q9NZC4 1-300); details: protein: recombinant; tags: N-terminal GST; dsDNA, one strand shown
# T5 sequence: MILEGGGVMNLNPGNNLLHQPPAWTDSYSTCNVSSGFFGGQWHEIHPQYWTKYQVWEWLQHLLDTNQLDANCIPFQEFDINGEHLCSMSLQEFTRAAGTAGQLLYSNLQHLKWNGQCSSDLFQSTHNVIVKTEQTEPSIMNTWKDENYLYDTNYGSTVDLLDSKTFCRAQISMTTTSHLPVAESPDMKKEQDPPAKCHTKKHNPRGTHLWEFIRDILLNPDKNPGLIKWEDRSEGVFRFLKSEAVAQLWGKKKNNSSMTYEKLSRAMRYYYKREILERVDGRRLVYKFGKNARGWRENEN
# Procedure, shortened: as §1
# SPI1 = SPI1 (Homo sapiens, UniProt P17947 1-270); details: protein: recombinant; tags: N-terminal GST; dsDNA, one strand shown
# Procedure, shortened: as §1
# SPIB = SPIB (Homo sapiens, UniProt Q01892 1-262); details: protein: recombinant; tags: N-terminal GST; dsDNA, one strand shown
# SPIB, sequence (Q01892 whole entry): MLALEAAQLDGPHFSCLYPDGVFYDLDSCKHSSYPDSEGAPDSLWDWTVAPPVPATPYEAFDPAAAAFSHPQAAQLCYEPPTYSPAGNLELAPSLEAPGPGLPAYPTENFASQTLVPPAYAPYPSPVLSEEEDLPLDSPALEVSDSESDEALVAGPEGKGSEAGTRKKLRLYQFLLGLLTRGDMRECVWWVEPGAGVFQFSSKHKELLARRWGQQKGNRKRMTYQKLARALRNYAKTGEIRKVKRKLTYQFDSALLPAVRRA
# Procedure, shortened: as §1
# ELK3 = molecular target: T6, ELK3 (Homo sapiens, UniProt P41970 1-407); details: protein: recombinant; tags: N-terminal GST; dsDNA, one strand shown
# T6 sequence: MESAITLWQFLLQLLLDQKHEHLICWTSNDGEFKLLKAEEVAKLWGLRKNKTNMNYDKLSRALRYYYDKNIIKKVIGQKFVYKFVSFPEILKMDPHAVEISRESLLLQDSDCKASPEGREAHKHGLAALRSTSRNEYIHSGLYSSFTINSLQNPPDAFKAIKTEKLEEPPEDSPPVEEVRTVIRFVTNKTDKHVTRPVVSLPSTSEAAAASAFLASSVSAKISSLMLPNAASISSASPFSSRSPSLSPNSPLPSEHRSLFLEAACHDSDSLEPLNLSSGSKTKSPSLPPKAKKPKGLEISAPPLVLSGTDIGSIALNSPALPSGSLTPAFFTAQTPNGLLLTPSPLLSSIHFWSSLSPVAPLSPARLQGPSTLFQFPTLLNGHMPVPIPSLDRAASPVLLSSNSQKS
# Procedure, shortened: as §1
# FEV = molecular target: T7, FEV (Homo sapiens, UniProt Q99581 1-238); details: protein: recombinant; tags: N-terminal GST; dsDNA, one strand shown
# T7 sequence: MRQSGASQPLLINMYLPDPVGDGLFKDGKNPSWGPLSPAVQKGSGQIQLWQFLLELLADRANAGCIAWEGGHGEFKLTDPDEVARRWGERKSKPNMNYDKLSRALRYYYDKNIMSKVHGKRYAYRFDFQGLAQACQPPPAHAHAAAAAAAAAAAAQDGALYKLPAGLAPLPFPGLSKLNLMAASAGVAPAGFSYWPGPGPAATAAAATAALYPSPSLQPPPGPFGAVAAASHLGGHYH
# Procedure, shortened: as §1
# ETV5 = ETV5 (Homo sapiens, UniProt P41161 1-510); details: protein: recombinant; tags: N-terminal GST; dsDNA, one strand shown
# ETV5, sequence (P41161 whole entry): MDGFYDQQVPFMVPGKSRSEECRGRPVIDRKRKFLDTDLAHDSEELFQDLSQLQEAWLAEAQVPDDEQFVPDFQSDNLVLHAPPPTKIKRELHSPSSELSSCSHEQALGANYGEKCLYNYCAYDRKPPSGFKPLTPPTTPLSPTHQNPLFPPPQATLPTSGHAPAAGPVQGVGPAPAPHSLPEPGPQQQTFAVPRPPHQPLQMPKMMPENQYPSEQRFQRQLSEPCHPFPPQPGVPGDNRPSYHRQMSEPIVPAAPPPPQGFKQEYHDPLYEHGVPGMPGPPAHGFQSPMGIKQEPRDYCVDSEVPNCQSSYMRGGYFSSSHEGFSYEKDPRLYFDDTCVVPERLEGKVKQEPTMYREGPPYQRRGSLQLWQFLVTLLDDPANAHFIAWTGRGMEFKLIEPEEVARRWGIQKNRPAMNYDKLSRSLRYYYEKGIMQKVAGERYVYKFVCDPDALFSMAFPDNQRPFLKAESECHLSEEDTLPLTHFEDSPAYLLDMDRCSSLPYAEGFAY
# Procedure, shortened: as §1
# HSF1 = HSF1 (Homo sapiens, UniProt Q00613 1-529); details: protein: recombinant; tags: N-terminal GST; chain copies: 3; dsDNA, one strand shown
# HSF1, sequence (Q00613 whole entry): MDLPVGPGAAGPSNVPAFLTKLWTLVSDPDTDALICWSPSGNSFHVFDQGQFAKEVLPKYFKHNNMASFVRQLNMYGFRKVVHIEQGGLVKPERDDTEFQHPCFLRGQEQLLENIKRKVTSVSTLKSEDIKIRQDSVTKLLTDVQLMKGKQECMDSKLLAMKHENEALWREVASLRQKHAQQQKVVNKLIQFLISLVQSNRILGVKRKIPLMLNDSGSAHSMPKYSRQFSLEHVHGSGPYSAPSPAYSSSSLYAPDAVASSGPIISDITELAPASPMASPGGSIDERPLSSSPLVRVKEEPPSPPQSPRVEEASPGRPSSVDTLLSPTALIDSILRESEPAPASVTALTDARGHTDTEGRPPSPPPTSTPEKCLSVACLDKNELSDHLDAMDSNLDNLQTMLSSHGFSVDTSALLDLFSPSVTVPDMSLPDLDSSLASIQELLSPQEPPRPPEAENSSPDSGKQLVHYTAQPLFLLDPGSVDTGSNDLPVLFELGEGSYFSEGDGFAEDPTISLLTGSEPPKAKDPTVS
# Procedure, shortened: as §1
# SPIC = molecular target: T8, SPIC (Homo sapiens, UniProt Q8N5J4 1-248); details: protein: recombinant; tags: N-terminal GST; dsDNA, one strand shown
# T8 sequence: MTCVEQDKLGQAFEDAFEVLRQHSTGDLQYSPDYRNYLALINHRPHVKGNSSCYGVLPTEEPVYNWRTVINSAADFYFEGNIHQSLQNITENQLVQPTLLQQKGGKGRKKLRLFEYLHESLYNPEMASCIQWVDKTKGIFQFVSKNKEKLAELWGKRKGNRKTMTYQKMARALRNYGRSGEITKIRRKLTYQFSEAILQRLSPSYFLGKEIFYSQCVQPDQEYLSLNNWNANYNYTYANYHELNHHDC
# Procedure, shortened: as §1
# ELF4 = ELF4 (Homo sapiens, UniProt Q99607 1-663); details: protein: recombinant; tags: N-terminal GST; dsDNA, one strand shown
# ELF4, sequence (Q99607 whole entry): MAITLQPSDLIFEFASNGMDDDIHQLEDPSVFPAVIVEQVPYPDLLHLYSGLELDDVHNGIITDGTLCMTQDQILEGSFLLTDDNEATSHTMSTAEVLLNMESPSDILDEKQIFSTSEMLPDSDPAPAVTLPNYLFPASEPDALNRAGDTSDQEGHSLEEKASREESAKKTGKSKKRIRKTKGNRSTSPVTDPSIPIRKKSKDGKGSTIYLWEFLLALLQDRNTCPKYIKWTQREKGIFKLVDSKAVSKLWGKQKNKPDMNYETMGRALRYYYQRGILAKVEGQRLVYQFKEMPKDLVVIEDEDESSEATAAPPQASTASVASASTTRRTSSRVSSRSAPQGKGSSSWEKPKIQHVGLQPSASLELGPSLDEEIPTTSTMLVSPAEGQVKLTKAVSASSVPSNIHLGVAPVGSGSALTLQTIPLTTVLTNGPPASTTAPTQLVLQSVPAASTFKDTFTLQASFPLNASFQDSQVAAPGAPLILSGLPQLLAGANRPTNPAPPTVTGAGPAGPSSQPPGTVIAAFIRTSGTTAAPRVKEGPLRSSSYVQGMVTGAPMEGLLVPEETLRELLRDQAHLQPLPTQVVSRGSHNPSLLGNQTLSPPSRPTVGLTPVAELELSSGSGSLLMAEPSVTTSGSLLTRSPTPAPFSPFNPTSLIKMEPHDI
# Procedure, shortened: as §1
# ELK4 = molecular target: T9, ELK4 (Homo sapiens, UniProt P28324-2 1-405); details: protein: recombinant; tags: N-terminal GST; dsDNA, one strand shown
# T9 sequence: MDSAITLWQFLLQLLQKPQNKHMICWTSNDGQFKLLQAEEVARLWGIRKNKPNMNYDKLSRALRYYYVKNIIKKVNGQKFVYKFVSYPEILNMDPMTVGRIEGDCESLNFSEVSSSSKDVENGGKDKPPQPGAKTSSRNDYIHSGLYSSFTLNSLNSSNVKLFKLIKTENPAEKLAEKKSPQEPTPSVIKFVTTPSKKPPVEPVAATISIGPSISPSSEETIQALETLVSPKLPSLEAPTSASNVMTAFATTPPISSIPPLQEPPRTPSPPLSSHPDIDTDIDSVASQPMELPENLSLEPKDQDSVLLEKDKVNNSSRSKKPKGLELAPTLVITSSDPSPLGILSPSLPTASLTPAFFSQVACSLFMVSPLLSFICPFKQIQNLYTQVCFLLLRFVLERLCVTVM
# Procedure, shortened: as §1
# ETV2 = molecular target: T10, ETV2 (Homo sapiens, UniProt O00321 1-342); details: protein: recombinant; tags: N-terminal GST; dsDNA, one strand shown
# T10 sequence: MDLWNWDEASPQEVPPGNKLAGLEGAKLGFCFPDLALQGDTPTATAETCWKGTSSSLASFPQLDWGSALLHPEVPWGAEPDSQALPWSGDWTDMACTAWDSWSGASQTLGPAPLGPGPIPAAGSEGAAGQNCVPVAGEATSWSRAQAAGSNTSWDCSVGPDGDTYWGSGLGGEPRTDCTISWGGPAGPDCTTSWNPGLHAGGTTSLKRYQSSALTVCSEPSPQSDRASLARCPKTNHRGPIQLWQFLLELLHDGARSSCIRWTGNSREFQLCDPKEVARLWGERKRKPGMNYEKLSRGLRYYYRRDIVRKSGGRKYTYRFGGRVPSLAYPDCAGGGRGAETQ
# Procedure, shortened: as §1
# ELF3 = molecular target: T11, ELF3 (Homo sapiens, UniProt P78545 1-371); details: protein: recombinant; tags: N-terminal GST; dsDNA, one strand shown
# T11 sequence: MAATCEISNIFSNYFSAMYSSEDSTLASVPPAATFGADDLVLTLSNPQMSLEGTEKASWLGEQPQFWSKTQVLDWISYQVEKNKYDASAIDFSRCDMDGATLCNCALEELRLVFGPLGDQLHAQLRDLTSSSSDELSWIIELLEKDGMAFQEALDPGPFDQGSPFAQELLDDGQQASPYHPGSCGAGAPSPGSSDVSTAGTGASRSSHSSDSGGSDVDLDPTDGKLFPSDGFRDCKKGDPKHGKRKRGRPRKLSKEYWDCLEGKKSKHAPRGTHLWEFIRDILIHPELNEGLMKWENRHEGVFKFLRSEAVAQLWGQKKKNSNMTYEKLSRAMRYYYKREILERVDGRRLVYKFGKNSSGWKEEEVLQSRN
# Procedure, shortened: as §1
# CRX = CRX (Homo sapiens, UniProt O43186 1-299); details: protein: recombinant; tags: N-terminal GST; dsDNA, one strand shown
# CRX, sequence (O43186 whole entry): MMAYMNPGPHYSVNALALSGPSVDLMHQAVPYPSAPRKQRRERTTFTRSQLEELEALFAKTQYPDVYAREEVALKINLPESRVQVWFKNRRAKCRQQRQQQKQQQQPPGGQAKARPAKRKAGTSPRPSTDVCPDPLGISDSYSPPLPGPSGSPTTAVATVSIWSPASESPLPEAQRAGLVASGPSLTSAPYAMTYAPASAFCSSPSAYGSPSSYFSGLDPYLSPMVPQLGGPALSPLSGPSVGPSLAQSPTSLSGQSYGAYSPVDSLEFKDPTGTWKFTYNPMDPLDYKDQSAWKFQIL
# Procedure, shortened: as §1
# ETV1 = ETV1 (Homo sapiens, UniProt P50549 1-477); details: protein: recombinant; tags: N-terminal GST; dsDNA, one strand shown
# ETV1, sequence (P50549 whole entry): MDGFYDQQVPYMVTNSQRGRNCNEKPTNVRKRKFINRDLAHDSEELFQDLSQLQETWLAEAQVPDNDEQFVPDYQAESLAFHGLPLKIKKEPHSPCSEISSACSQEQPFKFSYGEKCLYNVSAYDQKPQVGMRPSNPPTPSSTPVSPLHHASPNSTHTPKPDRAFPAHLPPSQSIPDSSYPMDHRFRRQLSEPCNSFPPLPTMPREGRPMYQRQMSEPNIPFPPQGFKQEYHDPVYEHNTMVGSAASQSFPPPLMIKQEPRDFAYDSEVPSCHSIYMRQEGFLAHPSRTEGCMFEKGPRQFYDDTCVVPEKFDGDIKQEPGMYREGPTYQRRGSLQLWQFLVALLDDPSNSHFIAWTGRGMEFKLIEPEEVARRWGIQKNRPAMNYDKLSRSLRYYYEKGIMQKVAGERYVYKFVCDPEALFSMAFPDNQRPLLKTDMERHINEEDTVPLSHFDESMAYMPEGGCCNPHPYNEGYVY
# Procedure, shortened: as §1
sequence,measurement,setting,value
CTAGGT,binding signal,FLI1,"1.07 fold enrichment (6-mer frequency, TF over GST control)"
same,binding signal,ELK1,"1.13 fold enrichment (6-mer frequency, TF over GST control)"
same,binding signal,GABPA,"1.05 fold enrichment (6-mer frequency, TF over GST control)"
same,binding signal,ERG,"1.14 fold enrichment (6-mer frequency, TF over GST control)"
same,binding signal,ELF1,"1.2 fold enrichment (6-mer frequency, TF over GST control)"
same,binding signal,EHF,"1.09 fold enrichment (6-mer frequency, TF over GST control)"
same,binding signal,SPI1,"1.05 fold enrichment (6-mer frequency, TF over GST control)"
same,binding signal,SPIB,"1.13 fold enrichment (6-mer frequency, TF over GST control)"
same,binding signal,ELK3,"1.13 fold enrichment (6-mer frequency, TF over GST control)"
same,binding signal,FEV,"1.07 fold enrichment (6-mer frequency, TF over GST control)"
same,binding signal,ETV5,"1.18 fold enrichment (6-mer frequency, TF over GST control)"
same,binding signal,HSF1,"1.19 fold enrichment (6-mer frequency, TF over GST control)"
same,binding signal,SPIC,"1.26 fold enrichment (6-mer frequency, TF over GST control)"
same,binding signal,ELF4,"1.12 fold enrichment (6-mer frequency, TF over GST control)"
same,binding signal,ELK4,"1.18 fold enrichment (6-mer frequency, TF over GST control)"
same,binding signal,ETV2,"1.07 fold enrichment (6-mer frequency, TF over GST control)"
same,binding signal,ELF3,"1.18 fold enrichment (6-mer frequency, TF over GST control)"
same,binding signal,CRX,"1.05 fold enrichment (6-mer frequency, TF over GST control)"
same,binding signal,ETV1,"1.1 fold enrichment (6-mer frequency, TF over GST control)"

# — article PMC7862700, “An all-to-all approach to the identification of sequence-specific readers for epigenetic DNA modifications on cytosine”
